Laboratory results: PubChem BioAssay (NCI)
This is part of a sample that, as a whole, favours compounds with a hit. Of some 79,000 tested, about 15% had one in any assay. Active and inactive are the calls of the source. Rule as the data show it: active = growth inhibition above about 70%; inactive = the rest.

Tests used:
[1] = NCI Yeast Anticancer Drug Screen. Data for the wt1 strain (AID 149);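 also: 0% = growth of vehicle-treated wt1 cultures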; details: S. cerevisiae wt1 strain (SPY 50644) growth inhibition, active compounds read high
Method in brief: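 Using yeast strain wt1, compound-induced growth inhibition was determined against vehicle-treated cultures.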

[2] = NCI Yeast Anticancer Drug Screen. Data for the rad50EPP+ strain (AID 151);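 also: 0% = growth of vehicle-treated control cultures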; details: S. cerevisiae rad50 mutant strain, active compounds read high
Method in brief: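 rad50EPP+ yeast treated with test compounds. Readout: growth vs vehicle control.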

[3] = NCI Yeast Anticancer Drug Screen. Data for the rad50 strain (AID 155);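 also: 0% = growth of vehicle-only cultures of the same strain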; details: S. cerevisiae rad50 strain growth inhibition, active compounds read high
Method in brief: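 Relative growth inhibition (compound vs vehicle) was measured in yeast with a defined repair-gene alteration.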

[4] = NCI Yeast Anticancer Drug Screen. Data for the mec2-1 strain (AID 157); details: S. cerevisiae mec2-1 strain, active compounds read high
Method in brief: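 Growth inhibition is read against vehicle-treated controls after compound exposure of the mec2-1 yeast strain, which is defective in DNA damage repair or cell cycle control.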

[5] = NCI Yeast Anticancer Drug Screen. Data for the rad14 strain (AID 159);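 also: 0% = growth of vehicle-treated control cultures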; details: S. cerevisiae rad14 strain growth inhibition, active compounds read high
Method in brief: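 Screen for anticancer potential: a yeast strain altered in DNA damage repair is grown with compound, and reduced growth is quantified against vehicle controls.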

[6] = NCI Yeast Anticancer Drug Screen. Data for the sgs1 mgt1 strain (AID 161);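 also: 0% = growth of cultures given vehicle only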; details: S. cerevisiae sgs1 mgt1 strain, active compounds read high
Method in brief: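 Percent growth inhibition was derived by comparing compound-exposed mutant yeast with vehicle-exposed cultures. The strain carries alterations in DNA damage repair.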

[7] = NCI Yeast Anticancer Drug Screen. Data for the CLN2oe strain (AID 163);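 also: 0% = growth of vehicle-only control cultures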; details: S. cerevisiae CLN2oe strain, active compounds read high
Method in brief: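 Compound-treated yeast; growth vs vehicle ctrl = % inhibition. Genetically altered strain (cell-cycle control).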

[8] = NCI Yeast Anticancer Drug Screen. Data for the cln2 rad14 strain (AID 165);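 also: 0% = growth equal to vehicle treated cultures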; details: S. cerevisiae cln2 rad14 strain, active compounds read high
Method in brief: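 Growth inhibition, relative to vehicle-treated controls, is the read-out. The test organism is a yeast strain with defined genetic alterations, cln2 rad14.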

[9] = NCI Yeast Anticancer Drug Screen. Data for the bub3 strain (AID 167); details: S. cerevisiae bub3 mutant strain, active compounds read high
Method in brief: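 Screening used yeast with an engineered genetic alteration affecting cell cycle control. Compound-exposed cultures were compared with vehicle cultures, and reduced growth was taken as inhibition.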

[10] = NCI Yeast Anticancer Drug Screen. Data for the wt2 strain (AID 169);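 also: 0% = growth of vehicle-treated yeast cultures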; details: S. cerevisiae wt2 strain growth inhibition, active compounds read high
Method in brief: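 Compound exposure of yeast; growth compared with vehicle controls; inhibition reported.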

[11] = NCI Yeast Anticancer Drug Screen. Data for the mlh1 strain (AID 171);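 also: 0% = growth of vehicle-treated control cultures of the same strain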; details: S. cerevisiae mlh1 strain growth inhibition, active compounds read high
Method in brief: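 Compounds are applied to a genetically altered yeast strain, and its growth is compared with that of vehicle-treated cultures to give percent inhibition.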

[12] = NCI Yeast Anticancer Drug Screen. Data for the sgs1 strain (AID 173);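 also: 0% = growth of vehicle-only control cultures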; details: S. cerevisiae sgs1 mutant, active compounds read high
Method in brief: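 Compounds applied to genetically altered yeast; growth compared with vehicle-treated cultures to give % inhibition.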

[13] = NCI Yeast Anticancer Drug Screen. Data for the mlh1 rad18 strain (AID 175); details: S. cerevisiae mlh1 rad18 strain growth inhibition, active compounds read high
Method in brief: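 Cells of a genetically altered yeast strain, deficient in DNA damage repair, were treated with compound. Their growth was then compared with that of vehicle-treated cultures to give inhibition.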

[14] = NCI Yeast Anticancer Drug Screen. Data for the rad18 strain (AID 177); details: S. cerevisiae rad18 mutant growth inhibition, active compounds read high
Method in brief: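 Compounds are applied to a repair-deficient yeast strain, and growth is compared with that of vehicle-treated cultures to give percent inhibition.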

[15] = NCI Yeast Anticancer Drug Screen. Data for the mgt1 strain (AID 153); details: S. cerevisiae mgt1 mutant growth inhibition, active compounds read high
Method in brief: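 Growth inhibition relative to vehicle controls was scored for the mgt1 yeast strain after compound exposure.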

[16] = at 5.0 µM (retest, dose inferred, filed as 0.5)
[17] = at 50.0 µM (retest, dose inferred, filed as 5.0)

Measured: growth inhibition

COC(=O)/C(C#N)=C\NC(=S)C(N)=S
inactive: [1]; at 1.2 µM 8% | [1]; at 3.7 µM 26% | [1]; at 11.0 µM 54% | [2]; at 1.2 µM -24% | [2]; at 3.7 µM -24% | [2]; at 11.0 µM 2% | [2]; at 33.0 µM 64% | [3]; at 1.2 µM 12% | [3]; at 3.7 µM 30% | [3]; [16] 2% | [4]; at 1.2 µM -5% | [4]; at 3.7 µM 24% | [4]; [16] -1% | [5]; at 1.2 µM 4% | [5]; at 3.7 µM 15% | [6]; [16] 13% | [7]; at 1.2 µM 21% | [7]; at 3.7 µM 40% | [8]; [16] 22% | [9]; at 1.2 µM 24% | [9]; at 3.7 µM 34% | [9]; [16] 4% | [10]; at 1.2 µM -6% | [10]; at 3.7 µM 10% | [10]; at 11.0 µM 40% | [11]; at 1.2 µM 17% | [11]; at 3.7 µM 32% | [12]; at 1.2 µM 9% | [12]; at 3.7 µM 25% | [13]; [16] 50% | [14]; at 1.2 µM -4% | [14]; at 3.7 µM 16% | [14]; at 11.0 µM 53%
active: [1]; at 33.0 µM 99% | [1]; at 100.0 µM 98% | [2]; at 100.0 µM 97% | [3]; at 11.0 µM 90% | [3]; at 33.0 µM 98% | [3]; [17] 98% | [3]; at 50.0 µM 88.5% | [3]; at 100.0 µM 97% | [4]; at 11.0 µM 98% | [4]; at 33.0 µM 99% | [4]; [17] 99% | [4]; at 50.0 µM 93.2% | [4]; at 100.0 µM 98% | [5]; at 11.0 µM 98% | [5]; at 33.0 µM 99% | [5]; at 100.0 µM 98% | [6]; [17] 98% | [6]; at 50.0 µM 91.1% | [7]; at 11.0 µM 96% | [7]; at 33.0 µM 100% | [7]; at 100.0 µM 98% | [8]; [17] 99% | [8]; at 50.0 µM 89.5% | [9]; at 11.0 µM 99% | [9]; at 33.0 µM 99% | [9]; [17] 99% | [9]; at 50.0 µM 91.3% | [9]; at 100.0 µM 98% | [10]; at 33.0 µM 99% | [10]; at 100.0 µM 98% | [11]; at 11.0 µM 98% | [11]; at 33.0 µM 99% | [11]; at 100.0 µM 98% | [12]; at 11.0 µM 86% | [12]; at 33.0 µM 99% | [12]; at 100.0 µM 98% | [13]; [17] 98% | [13]; at 50.0 µM 89.3% | [14]; at 33.0 µM 99% | [14]; at 100.0 µM 98%

O=C1NC(c2cccc(OCc3ccccc3)c2)Nc2ccccc21 (stereo not drawn)
inactive: [1]; at 1.2 µM -10% | [1]; at 3.7 µM -20% | [1]; at 11.0 µM -22% | [1]; at 33.0 µM -26% | [1]; at 100.0 µM -5% | [2]; at 1.2 µM -3% | [2]; at 3.7 µM 10% | [2]; at 11.0 µM 0% | [2]; at 33.0 µM 6% | [2]; at 100.0 µM 16% | [15]; at 1.2 µM -7% | [15]; at 3.7 µM -19% | [15]; at 11.0 µM -35% | [15]; at 33.0 µM -22% | [15]; at 100.0 µM -51% | [3]; at 1.2 µM 12% | [3]; at 3.7 µM 12% | [3]; [16] 49% | [3]; at 11.0 µM 8% | [3]; at 33.0 µM 6% | [3]; at 100.0 µM -9% | [4]; at 1.2 µM 13% | [4]; at 3.7 µM 11% | [4]; [16] 42% | [4]; at 11.0 µM 6% | [4]; at 33.0 µM 5% | [4]; at 100.0 µM 0% | [5]; at 1.2 µM -6% | [5]; at 3.7 µM -14% | [5]; at 11.0 µM -11% | [5]; at 33.0 µM -19% | [5]; at 100.0 µM -17% | [6]; [16] 5% | [6]; [17] 35% | [6]; at 50.0 µM 63.9% | [7]; at 1.2 µM -4% | [7]; at 3.7 µM -9% | [7]; at 11.0 µM -5% | [7]; at 33.0 µM -7% | [7]; at 100.0 µM 1% | [9]; at 1.2 µM 6% | [9]; at 3.7 µM 14% | [9]; [16] 20% | [9]; at 11.0 µM 8% | [9]; at 33.0 µM 4% | [9]; [17] 32% | [9]; at 50.0 µM 67.8% | [9]; at 100.0 µM 1% | [10]; at 1.2 µM -5% | [10]; at 3.7 µM -11% | [10]; at 11.0 µM -7% | [10]; at 33.0 µM -14% | [10]; at 100.0 µM 3% | [11]; at 1.2 µM 1% | [11]; at 3.7 µM 1% | [11]; at 11.0 µM 5% | [11]; at 33.0 µM -4% | [11]; at 100.0 µM -14% | [12]; at 1.2 µM 2% | [12]; at 3.7 µM 0% | [12]; at 11.0 µM -7% | [12]; at 33.0 µM -6% | [12]; at 100.0 µM -14% | [13]; [16] 36% | [13]; at 50.0 µM 65.2% | [14]; at 1.2 µM -6% | [14]; at 3.7 µM -18% | [14]; at 11.0 µM -26% | [14]; at 33.0 µM -21% | [14]; at 100.0 µM -37%
active: [3]; [17] 81% | [3]; at 50.0 µM 84.3% | [4]; [17] 74% | [4]; at 50.0 µM 77.8% | [13]; [17] 71%

CC1=C(C)C(=O)C2=C(OCCO2)C1=O
active: [3]; [17] 87% | [3]; at 100.0 µM 88%
inactive: [1]; at 1.2 µM -4% | [1]; at 3.7 µM -5% | [1]; at 11.0 µM -5% | [1]; at 33.0 µM -4% | [1]; at 100.0 µM 17% | [2]; at 1.2 µM -3% | [2]; at 3.7 µM -3% | [2]; at 11.0 µM 5% | [2]; at 33.0 µM 10% | [2]; at 100.0 µM 46% | [15]; at 1.2 µM -8% | [15]; at 3.7 µM -2% | [15]; at 11.0 µM -2% | [15]; at 33.0 µM 3% | [15]; at 100.0 µM 43% | [3]; at 1.2 µM -3% | [3]; at 3.7 µM 0% | [3]; [16] -23% | [3]; at 11.0 µM 7% | [3]; at 33.0 µM 33% | [3]; at 50.0 µM 1% | [4]; at 1.2 µM -3% | [4]; at 3.7 µM -3% | [4]; [16] -8% | [4]; at 11.0 µM -5% | [4]; at 33.0 µM -1% | [4]; [17] 24% | [4]; at 50.0 µM -3.25%
